# In the supplement of paper PMC6992640:
# ± gives the standard deviation of the averaged measurements.
# Assays:
# Assay in all cases: cell viability (% of vehicle); higher = less cytotoxic
# HCI01 [1] = cells of a triple-negative basal-like breast cancer xenograft; details: 10 µM; 72 h
# HCI03 = cells of an ER-positive luminal breast cancer xenograft; details: 10 µM; 72 h
# HCI09 = cells of a triple-negative luminal androgen receptor type breast cancer xenograft; details: 10 µM; 72 h
# HCI11 = cells of an ER-positive luminal breast cancer xenograft; details: 10 µM; 72 h
# HCI13 = cells of an ER-positive luminal breast cancer xenograft; details: 10 µM; 72 h
# HCI16 = cells of a triple-negative basal-like breast cancer xenograft; details: 10 µM; 72 h
# UCD52 [2] = cells of a triple-negative basal-like breast cancer xenograft; details: 10 µM; 72 h
# WHIM2 [3] = cells of a triple-negative basal-like breast cancer xenograft; details: 10 µM; 72 h
# WHIM30 [4] = cells of a triple-negative basal-like breast cancer xenograft; details: 10 µM; 72 h
# HCI01 [5] = details: 1 µM; 72 h
# UCD52 [6] = details: 1 µM; 72 h
# WHIM2 [7] = details: 1 µM; 72 h
# WHIM30 [8] = details: 1 µM; 72 h
Compound,cell viability (HCI01 [1]),cell viability (HCI03),cell viability (HCI09),cell viability (HCI11),cell viability (HCI13),cell viability (HCI16),cell viability (UCD52 [2]),cell viability (WHIM2 [3]),cell viability (WHIM30 [4]),cell viability (HCI01 [5]),cell viability (UCD52 [6]),cell viability (WHIM2 [7]),cell viability (WHIM30 [8])
CCN(C)C(=O)Oc1cccc(C(C)N(C)C)c1.O=C(O)C(O)C(O)C(=O)O (stereo not drawn) [Rivastigmine Tartrate],115.8 ± 0.12,116,127 ± 62,119,133 ± 51,151,111 ± 15,91.8 ± 31,131 ± 13,–,–,–,–
C[C@]12CC[C@H]3[C@@H](CC[C@@]45O[C@@H]4C(O)=C(C#N)C[C@]35C)[C@@H]1CC[C@@H]2O [Trilostane],131 ± 24,119,90.1 ± 5.6,114,73.7 ± 19,103,115 ± 8.4,115 ± 15,100 ± 15,–,–,–,–
COc1ccc(C(CN(C)C)C2(O)CCCCC2)cc1.Cl (stereo not drawn) [Venlafaxine],103 ± 4.2,139,99.26 ± 0.21,103,124 ± 11,106,119 ± 17,118 ± 10,169 ± 35,–,–,–,–
CCC(C(N)=O)N1CCCC1=O (stereo not drawn) [Levetiracetam],141 ± 6.8,166,116 ± 17,98,107 ± 14,120,126 ± 17,91.7 ± 10,143 ± 4.9,–,–,–,–
CCOC(=O)c1cncn1C(C)c1ccccc1 (stereo not drawn) [Etomidate],114 ± 2.7,89.8,96.6 ± 3.1,90.1,103 ± 14,77.5,88.6 ± 2.2,81.8 ± 20,117 ± 6.2,–,–,–,–
CCNCC.O=S(=O)(O)c1cc(O)ccc1O [Ethamsylate],162 ± 90,124,99.4 ± 7,98,97.8 ± 10,126,109 ± 13,92.2 ± 12,103 ± 4.7,–,–,–,–
C[C@@H]1CC[C@H]2[C@@H](C)C(=O)O[C@@H]3OC4(C)CC[C@@H]1[C@]32OO4 [Artemisinine],125 ± 38,139,91.1 ± 1.5,102,95.7 ± 11,153,97.45 ± 0.15,93.9 ± 15,96.3 ± 17,–,–,–,–
CCCCCCCCCCCCCCCC[n+]1ccccc1.[Cl-] [Cetylpyridinium Chloride],32.9 ± 12,44.4,16.9 ± 3.2,53.1,25 ± 4.5,42.1,24.2 ± 1.9,36.7 ± 13,28.1 ± 0.9,92.7,67.6,63.4,52.8
CCCCCCCCCCCCCCCC[N+](C)(C)C.[Br-] [Cetrimonium Bromide (CTAB)],44.3 ± 15,56.5,21.7 ± 7.3,72,26.9 ± 2,69.1,37.5 ± 1.9,42.4 ± 8.1,35.6 ± 1.7,87.8,75.6,74.2,49.2
Cc1cccc(C)c1NC(=O)CN1CCCC1=O [Nefiracetam],124 ± 21,128,99.9 ± 6.5,91.9,149 ± 33,113,74.9 ± 0.92,85.6 ± 9.6,165 ± 5.6,–,–,–,–
CC(C)c1c(CN(C)C(C)Cc2ccccc2)n(C)n(-c2ccccc2)c1=O (stereo not drawn) [Famprofazone],121 ± 24,129,79.2 ± 5.1,111,85.3 ± 14,121,87.7 ± 11,97.6 ± 16,124 ± 8.3,–,–,–,–
COc1cc2c(c(OC)c1OC)-c1ccc(OC)c(=O)cc1C(NC(C)=O)CC2 (stereo not drawn) [Colchicine],141 ± 19,109,120 ± 4.5,102,44.3 ± 2.3,108,146 ± 28,96 ± 9,145 ± 7.8,–,–,–,–
CC(C)N(CCNC(=O)CN1CCCC1=O)C(C)C [Pramiracetam],85.1 ± 58,155,101 ± 9.4,110,120 ± 2.3,129,108 ± 2.9,119 ± 11,–,–,–,–,–
Cn1cc(C2=C(c3cn(C4CCN(Cc5ccccn5)CC4)c4ccccc34)C(=O)NC2=O)c2ccccc21,94 ± 30,95.8,72.7 ± 44,82.3,72.1 ± 9.6,99.5,49 ± 7.5,107 ± 18,119 ± 5.6,–,–,–,–
O=C(O)CCCc1ccc(N(CCCl)CCCl)cc1 [Chlorambucil],109 ± 15,179,99.8 ± 1.1,92,113.2 ± 0.69,131,108 ± 4.7,96.7 ± 9.3,126 ± 8.3,–,–,–,–
N#Cc1ccccc1-c1cc(-c2ccccn2)cn(-c2ccccc2)c1=O [Perampanel],102 ± 10,89.9,85.1 ± 33,94,83.3 ± 4.5,70.4,79.2 ± 12,89.14 ± 0.86,97 ± 4.1,–,–,–,–
C[N+]1(C)CCCC(OC(=O)C(O)(c2ccccc2)c2ccccc2)C1.[Br-] (stereo not drawn) [Mepenzolate Bromide],109 ± 6.9,133,103 ± 5.9,108,133 ± 27,108,87.5 ± 8.5,98.1 ± 7.5,128 ± 2.7,–,–,–,–
CN(C)C1C(=O)C(C(N)=O)=C(O)C2(O)C(=O)C3=C(O)c4c(O)cccc4C(C)(O)C3C(O)C12.O.O (stereo not drawn) [Oxytetracycline Dihydrate],81.3 ± 15,129,111 ± 22,83.1,123.2 ± 0.95,116,95.3 ± 1.7,72.2 ± 15,123.8 ± 0.32,–,–,–,–
N/C(N)=N\N.Cl [Aminoguanidine hydrochloride],100 ± 16,105,95.2 ± 6.9,64,90 ± 2.4,118,99.6 ± 9.3,95.1 ± 21,53.4 ± 6.4,–,–,–,–
